According to PubChem BioAssay (NCATS):
Results filed as inconclusive are left out. Active and inactive are the calls of the source. Unless noted, calls follow the shape of the dose curve; as a rule, active = well fitted curve in the direction sought with a large enough effect; inconclusive = small, poorly fitted or top-dose-only effect, or another doubt; inactive = no such curve, though single readings can be large; an effect the other way counts as inactive or inconclusive.

Experiments:
[1] = molecular target: ATP-dependent DNA helicase Q1 (Homo sapiens) (UniProt P46063); test: qHTS Validation Assay for Inhibitors of RecQ-Like Dna Helicase 1 (RECQ1) (AID 2353)
In short: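 50 nM RECQ1T1 preincubated 15 min with compound in Tris pH 8.0 buffer with MgCl2, DTT, Tween-20 and 2.5 ug/ml poly(dI-dC); started with 200 nM TAMRA/BHQ-2 forked duplex and 2 mM ATP. Unwinding read as fluorescence (525/598 nm), two reads 2 h apart.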

[2] = Cytometric Cell-Based qHTS for Inhibitors of the mTORC1 Signaling Pathway in MEF (Tsc2-/-, p53-/-) Cells (AID 2660);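 also: Tsc2 and p53 null MEFs carrying empty vector with compound for 24 h; percent of cells above a phospho-rpS6 to PI ratio cutoff in each well; series mostly up to about 38 µM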
In short: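 Readout: Alexa-488 phospho-rpS6 (Ser235/236) intensity divided by PI intensity, thresholded against 7.5 nM rapamycin wells and reported as % positive cells. PI cell count served as the viability measure. Compound exposure was 24 hrs at 37 degree Celsius.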

[3] = High Content Imaging Cell-Based qHTS for Inhibitors of the mTORC1 Signaling Pathway in MEF (Tsc2-/-, p53-/-) Cells (AID 2666);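 also: percent of cells scored positive for phospho-rpS6 Ser235/236 immunostaining by imaging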
In short: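 Cells were plated, dosed with compound after 24 hrs, and incubated another 24 hrs at 37 degree Celsius. Fixed cells were immunostained for phospho-rpS6 Ser235/236 and counterstained, and the normalized signal was scored as % active cells against rapamycin and DMSO controls.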

[4] = High Content Imaging Cell-Based qHTS for Inhibitors of the mTORC1 Signaling Pathway in MEF Cells (AID 2667);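 also: Tsc2-/- p53-/- MEFs stably re-expressing wild-type Tsc2 exposed 24 h; series mostly up to about 38 µM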
In short: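 Immunofluorescence for rpS6 phosphorylation in MEFs of Tsc2-/-, p53-/- background rescued with WT Tsc2. Compound exposure lasted 24 hrs. Inhibition was scored against rapamycin-treated control wells.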

[5] = Cytometry Cell-Based qHTS for Inhibitors of the mTORC1 Signaling Pathway in MEF cells (AID 2668); also: potency is read from the fitted curve at half-maximal effect
In short: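 Tsc2-/-, p53-/- MEFs re-expressing WT Tsc2; cpd 24 hrs, 37 degree Celsius; PFA fix, Alexa-488 p-rpS6 (Ser235/236) Ab 2 hrs RT, PI counterstain; Acumen 488nm scan; p-S6/PI ratio → % positive cells; PI count = viability.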

[6] = Validation screen for small molecules that induce DNA re-replication in MCF 10A normal breast cells (AID 463097); also: nearly all actives have a fitted effect of over 60% in size; also: potency is read from the fitted curve at half-maximal effect
In short: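 Image-based qHTS: normal breast cells are incubated with compound for 48 hr, stained with Hoechst, and scanned for total nuclear fluorescence. Compounds raising the fraction of nuclei with elevated DNA content count as re-replication inducers.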

[7] = molecular target: Ubiquitin carboxyl-terminal hydrolase 2 (Homo sapiens) (UniProt O75604); test: qHTS Validation Assay for Inhibitors of Ubiquitin-specific Protease USP2a Using CHOP2 as the Reporter (AID 463106)
In short: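 10nM USP2 core + cpd, 30min RT; add 25nM Ub-CHOP2/25nM substrate; 60min RT; FI 485/531nm. Buffer Tris pH 8.0, CaCl2, BME, CHAPS. Norm. to NEM = 100% inhibition; time-zero read flags fluorescent artifacts.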

[8] = molecular target: DNA polymerase III PolC-type (Bacillus subtilis (strain 168)) (UniProt P13267); test: qHTS Validation Assay for the Inhibitors of DNA Replication in Gram-Positive Bacteria (AID 485295);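 also: reconstituted holoenzyme with PolC plus beta clamp SSB and primase; PicoGreen fluorescence of double-stranded DNA made on primed circular M13 template; series mostly up to about 57 µM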
In short: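 First, compound is mixed with the reconstituted replication complex and held at room temperature. Next, circular single-stranded M13Gori with nucleotides starts synthesis. Finally, PicoGreen in EDTA halts the reaction and stains double-stranded product for fluorescence reading.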

[9] = molecular target: Tumor susceptibility gene 101 protein (Homo sapiens) (UniProt Q99816); test: qHTS Validation Assay for Iinhibitors of HIV-1 Budding by Blocking the Interaction of PTAP/TSG101 (AID 485342; calls by dose curve)
In short: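 Binding of a FITC-tagged PTAP-motif peptide (50 nM) to the Tsg101 binding domain (10 uM) is monitored by fluorescence polarization. Compounds are pin-delivered before peptide addition, and incubation runs 20 min at room temperature.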

[10] = qHTS Validation Assay to Find Inhibitors of Chronic Active B-Cell Receptor Signaling (AID 485345; active = well fitted curve in the direction sought with a large enough effect in the main read-out, with a control signal flat, not every such curve was filed as active)
In short: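 Read-out: ratio of filter-corrected green (IkappaBalpha fusion) to red (native) luciferase signal in doxycycline-induced TMD8 cells after 4 h at 37C. Titration spanned 46 uM–3 nM; Data were normalised to basal cells and 10 uM MG-132 wells.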

[11] = molecular target: Thioredoxin reductase 1, cytoplasmic (Rattus norvegicus) (UniProt O89049); test: qHTS Assay for Substrates of Mammalian Selenoprotein Thioredoxin Reductase 1 (TrxR1) (AID 488772);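 also: NADPH fluorescence in the first read after selenite addition and not the 8 min delta; series mostly up to about 57 µM; a drop in NADPH fluorescence below the no-compound background marks a TrxR1 substrate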
In short: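 Quantitative HTS in Tris-HCl buffer at pH 7.5 with EDTA and Tween-20, using rat TrxR1, 400 uM NADPH and 400 uM selenite (final). A fall in initial NADPH fluorescence relative to background marked substrate behaviour.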

[12] = molecular target: Thioredoxin reductase 1, cytoplasmic (Rattus norvegicus) (UniProt O89049); test: qHTS Assay for Inhibitors of Mammalian Selenoprotein Thioredoxin Reductase 1 (TrxR1) (AID 488773); conditions: Potency: inhibition; also: nearly all actives have a fitted effect of over 40% in size; also: potency is read from the fitted curve at half-maximal effect
In short: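 Steps: enzyme (90 nM) plus NADPH (400 uM final), 5 min at ~22 deg C; compound added, 15 min; selenite (400 uM final) added; fluorescence followed for 8 min. Concentration-response curves derived from the normalized delta values.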

[13] = molecular target: Flap endonuclease 1 (Homo sapiens) (UniProt P39748); test: qHTS Validation Assay for the Inhibitors of Human Flap endonuclease 1 (FEN1) (AID 488816)
In short: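 Readings taken at 0 and 15 min after starting the reaction with 50 nM (final) substrate supplied the signal. Compounds had first sat with 10 nM FEN1 reagent for 15 min at room temperature. Values come from Hill-equation concentration-response fits.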

[14] = molecular target: M-phase phosphoprotein 8 (Homo sapiens) (UniProt Q99549); test: qHTS Validation Assay for Inhibitors for MPP8 Chromodomain Interactions with Methylated Histone Tails (AID 488949); also: nearly all actives have a fitted effect of over 55% in size; also: potency is read from the fitted curve at half-maximal effect
In short: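 50 nM MPP8 + 50 nM b-H3K9me3 peptide, PBS pH 7.4/0.01% Tween-20, 30 min RT; + cpd 30 min RT; + AlphaScreen donor/Ni-chelate acceptor beads 10 ug/mL final, 30 min dark; luminescence read.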

[15] = molecular target: Ferritin light chain (Equus caballus) (UniProt P02791); test: qHTS Validation Assay for Identification of Novel General Anesthetics (AID 2323); also: series mostly up to about 77 µM
In short: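 Fluorescence at 535 nm (excitation 380 nm) reported loss of 1-AMA binding to horse-spleen apoferritin (10 uM) in PBS with 50% saturated 1-aminoanthracene, after 10 min room-temperature incubation with compound; values from Hill fits of normalized response.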

[16] = molecular target: RecQ-like DNA helicase BLM (Homo sapiens) (UniProt P54132); test: qHTS Validation Assay for Inhibitors of Bloom's syndrome helicase (BLM) (AID 2364)
In short: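 Forked 20-bp duplex substrate (200 nM, TAMRA/BHQ-2) plus 2 mM ATP added after 15 min compound preincubation with 50 nM enzyme, pH 8.0, poly(dI-dC) 2.5 ug/ml. Strand separation followed by fluorescence (525/598 nm) over 2 h, normalized to enzyme-free and DMSO controls.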

[17] = Quantitative high throughput screen for delayed death inhibitors of the malarial parasite plastid, 96 hour incubation (AID 488745); also: nearly all actives have a fitted effect of over 70% in size; also: potency is read from the fitted curve at half-maximal effect
In short: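 Growth of reporter-bearing P. falciparum in red cells is measured after 96 h with compound, covering two erythrocytic cycles. Luminescence from the integrated luciferase serves as the growth signal.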

[18] = Quantitative high throughput screen for delayed death inhibitors of the malarial parasite plastid, 48 hour incubation (AID 488752); also: nearly all actives have a fitted effect of over 65% in size
In short: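 One parasite generation (48 h, 37 C, 5% CO2) of luciferase-reporter P. falciparum in erythrocytes is run with test compound; decreased luminescence indicates inhibited growth.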

[19] = molecular target: Chromobox protein homolog 1 (Homo sapiens) (UniProt P83916); test: qHTS Validation Assay for Inhibitors of HP1-beta Chromodomain Interactions with Methylated Histone Tails (AID 488953); also: nearly all actives have a fitted effect of over 50% in size; also: potency is read from the fitted curve at half-maximal effect
In short: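 Measured as loss of AlphaScreen luminescence from streptavidin donor and nickel acceptor beads (10 ug/mL final) bridging HP1-beta and biotin-H3(1-18)K9me3, each 50 nM. Compounds met the preassembled complex for 30 min at RT.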

[20] = molecular target: ATP-dependent 6-phosphofructokinase (Trypanosoma brucei brucei) (UniProt O15648); test: qHTS Validation Assay to Find Inhibitors of T. brucei phosphofructokinase (AID 485368); conditions: outcome: dose series up to 57.5 µM
In short: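 Compounds (up to 57 uM, titration series) were pinned into substrate buffer, then 1.25 nM PFK added; after 45 min at room temperature, ADP product was quantified by ADP-Glo luminescence and concentration-response curves fitted.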

Measured: Potency

RecQ-like DNA helicase BLM (Homo sapiens), sequence (P54132 whole entry, looked up): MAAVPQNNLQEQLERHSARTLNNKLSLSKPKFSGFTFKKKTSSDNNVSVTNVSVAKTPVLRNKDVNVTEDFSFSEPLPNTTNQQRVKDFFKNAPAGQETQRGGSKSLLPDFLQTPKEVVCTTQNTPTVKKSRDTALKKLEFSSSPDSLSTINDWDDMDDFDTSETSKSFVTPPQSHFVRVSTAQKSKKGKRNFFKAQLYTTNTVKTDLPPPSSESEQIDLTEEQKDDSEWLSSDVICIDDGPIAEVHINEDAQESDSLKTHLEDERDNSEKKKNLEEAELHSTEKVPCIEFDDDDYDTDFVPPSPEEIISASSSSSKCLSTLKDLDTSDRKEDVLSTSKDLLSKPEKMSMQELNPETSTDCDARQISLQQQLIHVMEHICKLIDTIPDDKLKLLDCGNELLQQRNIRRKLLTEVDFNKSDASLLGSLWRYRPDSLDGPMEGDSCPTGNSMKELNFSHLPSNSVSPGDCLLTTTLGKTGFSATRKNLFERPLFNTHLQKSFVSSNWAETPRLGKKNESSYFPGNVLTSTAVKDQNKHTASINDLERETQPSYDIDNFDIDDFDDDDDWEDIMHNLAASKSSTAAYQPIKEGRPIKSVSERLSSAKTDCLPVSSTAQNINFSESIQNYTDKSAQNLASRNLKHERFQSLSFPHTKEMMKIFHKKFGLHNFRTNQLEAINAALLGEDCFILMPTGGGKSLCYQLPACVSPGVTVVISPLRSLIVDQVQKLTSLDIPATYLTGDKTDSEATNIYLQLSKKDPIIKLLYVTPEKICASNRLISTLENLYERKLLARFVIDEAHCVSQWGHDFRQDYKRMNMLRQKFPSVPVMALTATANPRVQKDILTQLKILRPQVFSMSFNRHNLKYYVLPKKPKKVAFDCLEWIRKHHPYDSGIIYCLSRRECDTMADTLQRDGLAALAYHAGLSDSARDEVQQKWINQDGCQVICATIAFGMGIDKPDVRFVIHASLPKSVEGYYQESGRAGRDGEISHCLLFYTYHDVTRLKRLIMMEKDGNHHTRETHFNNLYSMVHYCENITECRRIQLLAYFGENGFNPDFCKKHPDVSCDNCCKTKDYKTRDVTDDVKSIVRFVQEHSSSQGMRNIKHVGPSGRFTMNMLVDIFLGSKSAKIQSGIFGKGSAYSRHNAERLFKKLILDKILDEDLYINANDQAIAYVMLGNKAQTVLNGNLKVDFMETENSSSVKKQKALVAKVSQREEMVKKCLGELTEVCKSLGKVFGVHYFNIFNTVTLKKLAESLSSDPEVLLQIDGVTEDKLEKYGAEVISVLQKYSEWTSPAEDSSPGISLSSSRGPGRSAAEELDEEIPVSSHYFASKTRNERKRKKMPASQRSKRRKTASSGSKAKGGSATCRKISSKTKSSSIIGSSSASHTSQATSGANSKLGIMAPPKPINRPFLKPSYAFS
Tumor susceptibility gene 101 protein (Homo sapiens), sequence (Q99816 whole entry, looked up, the tested form may be a part): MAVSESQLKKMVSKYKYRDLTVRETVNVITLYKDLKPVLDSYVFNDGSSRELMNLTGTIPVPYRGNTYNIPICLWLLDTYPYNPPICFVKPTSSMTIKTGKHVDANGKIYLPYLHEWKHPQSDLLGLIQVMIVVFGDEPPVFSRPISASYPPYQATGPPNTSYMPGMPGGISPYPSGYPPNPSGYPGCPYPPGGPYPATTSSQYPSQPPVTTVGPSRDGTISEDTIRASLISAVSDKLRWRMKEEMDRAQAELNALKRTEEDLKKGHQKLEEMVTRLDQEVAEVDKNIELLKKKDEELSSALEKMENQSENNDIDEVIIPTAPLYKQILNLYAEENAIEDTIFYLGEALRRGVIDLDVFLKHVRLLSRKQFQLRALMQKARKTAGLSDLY
DNA polymerase III PolC-type (Bacillus subtilis (strain 168)), sequence (P13267 whole entry, looked up): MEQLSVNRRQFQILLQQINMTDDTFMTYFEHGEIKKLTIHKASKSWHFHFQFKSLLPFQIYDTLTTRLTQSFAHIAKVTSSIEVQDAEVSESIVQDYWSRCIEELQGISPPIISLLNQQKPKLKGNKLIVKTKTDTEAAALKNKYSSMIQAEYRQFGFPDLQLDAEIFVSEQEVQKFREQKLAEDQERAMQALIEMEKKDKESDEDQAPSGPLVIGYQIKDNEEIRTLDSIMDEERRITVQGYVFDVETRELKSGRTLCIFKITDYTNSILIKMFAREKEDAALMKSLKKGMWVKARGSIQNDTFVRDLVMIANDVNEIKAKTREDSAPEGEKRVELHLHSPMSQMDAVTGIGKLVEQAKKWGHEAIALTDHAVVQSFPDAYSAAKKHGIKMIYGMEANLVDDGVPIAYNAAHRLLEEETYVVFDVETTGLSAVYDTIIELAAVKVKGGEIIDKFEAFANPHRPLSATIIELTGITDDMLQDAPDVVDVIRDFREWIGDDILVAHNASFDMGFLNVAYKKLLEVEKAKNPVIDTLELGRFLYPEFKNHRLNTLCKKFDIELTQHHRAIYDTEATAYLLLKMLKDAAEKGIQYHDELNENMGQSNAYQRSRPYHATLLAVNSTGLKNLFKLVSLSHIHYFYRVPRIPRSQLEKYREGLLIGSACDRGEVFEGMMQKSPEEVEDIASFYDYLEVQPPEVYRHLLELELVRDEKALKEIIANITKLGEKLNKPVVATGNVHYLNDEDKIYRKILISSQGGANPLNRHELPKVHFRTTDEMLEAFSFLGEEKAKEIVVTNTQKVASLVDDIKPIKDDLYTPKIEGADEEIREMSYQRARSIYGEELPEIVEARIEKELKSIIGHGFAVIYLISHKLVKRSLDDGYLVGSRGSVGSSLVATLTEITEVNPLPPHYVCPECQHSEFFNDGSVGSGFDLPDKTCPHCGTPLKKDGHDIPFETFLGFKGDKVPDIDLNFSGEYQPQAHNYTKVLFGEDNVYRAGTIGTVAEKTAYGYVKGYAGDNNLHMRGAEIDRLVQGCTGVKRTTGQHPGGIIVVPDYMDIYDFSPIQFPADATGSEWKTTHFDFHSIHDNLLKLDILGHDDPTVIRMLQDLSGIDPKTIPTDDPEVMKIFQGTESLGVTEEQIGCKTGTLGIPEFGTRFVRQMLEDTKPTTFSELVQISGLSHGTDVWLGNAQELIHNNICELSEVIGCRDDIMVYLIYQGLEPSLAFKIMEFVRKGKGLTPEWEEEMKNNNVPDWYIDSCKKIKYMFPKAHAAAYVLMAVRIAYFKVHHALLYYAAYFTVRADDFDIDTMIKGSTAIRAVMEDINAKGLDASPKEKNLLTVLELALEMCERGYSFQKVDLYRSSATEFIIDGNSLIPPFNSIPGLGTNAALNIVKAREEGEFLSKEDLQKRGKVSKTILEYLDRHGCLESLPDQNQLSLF
ATP-dependent DNA helicase Q1 (Homo sapiens), sequence (P46063 whole entry, looked up): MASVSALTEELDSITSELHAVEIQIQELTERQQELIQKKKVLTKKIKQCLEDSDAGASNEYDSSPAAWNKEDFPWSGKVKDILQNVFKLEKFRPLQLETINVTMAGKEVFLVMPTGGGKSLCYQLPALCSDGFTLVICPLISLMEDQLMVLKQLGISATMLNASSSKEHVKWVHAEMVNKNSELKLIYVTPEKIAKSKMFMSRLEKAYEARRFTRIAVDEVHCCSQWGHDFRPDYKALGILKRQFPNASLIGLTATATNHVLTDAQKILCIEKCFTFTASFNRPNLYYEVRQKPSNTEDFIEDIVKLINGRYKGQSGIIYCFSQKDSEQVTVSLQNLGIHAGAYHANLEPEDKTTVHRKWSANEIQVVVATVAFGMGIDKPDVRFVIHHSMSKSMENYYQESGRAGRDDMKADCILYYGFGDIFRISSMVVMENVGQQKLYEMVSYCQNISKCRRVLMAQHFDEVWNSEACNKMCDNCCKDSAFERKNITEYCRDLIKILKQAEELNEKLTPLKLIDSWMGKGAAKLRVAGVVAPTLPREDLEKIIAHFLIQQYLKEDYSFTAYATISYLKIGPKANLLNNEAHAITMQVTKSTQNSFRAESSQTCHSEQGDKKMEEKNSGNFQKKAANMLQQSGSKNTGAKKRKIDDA
Chromobox protein homolog 1 (Homo sapiens), sequence (P83916 whole entry, looked up): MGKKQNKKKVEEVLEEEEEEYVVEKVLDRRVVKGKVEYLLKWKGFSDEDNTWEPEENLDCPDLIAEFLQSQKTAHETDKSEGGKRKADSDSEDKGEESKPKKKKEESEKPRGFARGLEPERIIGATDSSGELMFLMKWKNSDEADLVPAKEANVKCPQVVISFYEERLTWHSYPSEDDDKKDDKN
Ubiquitin carboxyl-terminal hydrolase 2 (Homo sapiens), sequence (O75604 whole entry, looked up): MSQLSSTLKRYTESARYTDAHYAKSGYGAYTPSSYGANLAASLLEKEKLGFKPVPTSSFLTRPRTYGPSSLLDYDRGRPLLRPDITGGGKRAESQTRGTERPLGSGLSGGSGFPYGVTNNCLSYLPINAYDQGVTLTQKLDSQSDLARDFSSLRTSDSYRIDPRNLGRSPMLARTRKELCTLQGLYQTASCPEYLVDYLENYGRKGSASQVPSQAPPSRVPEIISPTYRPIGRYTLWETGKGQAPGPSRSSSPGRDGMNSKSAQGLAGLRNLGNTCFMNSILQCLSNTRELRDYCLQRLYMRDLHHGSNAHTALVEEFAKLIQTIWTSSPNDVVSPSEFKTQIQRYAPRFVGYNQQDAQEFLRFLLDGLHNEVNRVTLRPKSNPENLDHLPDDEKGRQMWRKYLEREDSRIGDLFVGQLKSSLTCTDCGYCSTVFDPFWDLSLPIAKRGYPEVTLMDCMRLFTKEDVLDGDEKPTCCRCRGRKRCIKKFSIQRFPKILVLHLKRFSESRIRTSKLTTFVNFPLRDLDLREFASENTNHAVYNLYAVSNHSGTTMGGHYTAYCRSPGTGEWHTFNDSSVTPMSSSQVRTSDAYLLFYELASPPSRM
Ferritin light chain (Equus caballus), sequence (P02791 2-175 limits assumed): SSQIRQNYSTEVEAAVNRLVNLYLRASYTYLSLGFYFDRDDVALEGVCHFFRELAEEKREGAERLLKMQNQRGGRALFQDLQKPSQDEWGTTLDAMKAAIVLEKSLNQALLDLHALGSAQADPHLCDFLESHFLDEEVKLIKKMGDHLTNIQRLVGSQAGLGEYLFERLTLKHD

CCCCC1C(=O)N(c2ccccc2)N(c2ccccc2)C1=O
inactive: [1] | [2] | [3] | [4] | [5] | [6] | [7] | [8] | [9] | [10] | [11] | [12] | [13] | [14]

CCCNC(=O)NS(=O)(=O)c1ccc(Cl)cc1
inactive: [15] | [1] | [16] | [2] | [3] | [4] | [5] | [6] | [7] | [8] | [9] | [10] | [17] | [18] | [11] | [12] | [13] | [14] | [19]

CCn1cc(C(=O)O)c(=O)c2ccc(C)nc21
inactive: [2] | [3] | [4] | [5] | [7] | [8] | [9] | [10] | [20] | [11] | [12] | [19]

CC(=O)O[C@]1(C(C)=O)CC[C@H]2[C@@H]3C=C(Cl)C4=CC(=O)[C@@H]5C[C@@H]5[C@]4(C)[C@H]3CC[C@@]21C
inactive: [2] | [3] | [4] | [5] | [7] | [8] | [9] | [10] | [20] | [11] | [12] | [13] | [14] | [19]

CC/C(=C(\c1ccccc1)c1ccc(OCCN(C)C)cc1)c1ccccc1
inactive: [15] | [1] | [7] | [9] | [20] | [11] | [12] | [13]
active: [6] 17.8 µM | [17] 13.1 µM | [14] 17.8 µM | [19] 35.5 µM

COc1cccc(-c2cc(=O)c3ccccc3o2)c1N
inactive: [15] | [1] | [2] | [3] | [4] | [5] | [7] | [8] | [9] | [10] | [11] | [12] | [13] | [14] | [19]

O=C(O)CCc1nc(-c2ccccc2)c(-c2ccccc2)o1
inactive: [15] | [1] | [16] | [2] | [3] | [4] | [5] | [6] | [7] | [8] | [9] | [10] | [20] | [17] | [18] | [11] | [12] | [19]

Clc1ccc(Cn2c(CN3CCCC3)nc3ccccc32)cc1
inactive: [1] | [2] | [3] | [4] | [5] | [6] | [7] | [8] | [9] | [10] | [18] | [11] | [12] | [13] | [14]

CC1=C(/C=C/C(C)=C/C=C/C(C)=C/C(=O)Nc2ccc(O)cc2)C(C)(C)CCC1
inactive: [1] | [7] | [8] | [9] | [20] | [13] | [14]
active: [5] 18.5 µM | [19] 39.8 µM

COC(=O)[C@@H]1[C@H]2C[C@H]3c4[nH]c5ccccc5c4CCN3C[C@@H]2CC[C@@H]1O
inactive: [15] | [1] | [16] | [2] | [3] | [4] | [6] | [7] | [8] | [9] | [20] | [17] | [18] | [11] | [12] | [14] | [19]

CC(C)NCC(O)COc1cccc2[nH]ccc12 (configuration not stated)
inactive: [15] | [1] | [2] | [3] | [4] | [5] | [6] | [7] | [8] | [9] | [10] | [17] | [18] | [11] | [12]

CN(C)CCC(c1ccccc1)c1ccccn1 (configuration not stated)
inactive: [15] | [1] | [16] | [2] | [3] | [4] | [5] | [6] | [7] | [8] | [9] | [10] | [20] | [17] | [18] | [11] | [12] | [14] | [19]

CC(=O)c1ccc(S(=O)(=O)NC(=O)NC2CCCCC2)cc1
inactive: [15] | [1] | [2] | [3] | [4] | [5] | [6] | [7] | [8] | [9] | [10] | [20] | [17] | [18] | [11] | [12] | [14] | [19]

COc1ccc(Cc2nccc3cc(OC)c(OC)cc23)cc1OC
inactive: [2] | [3] | [4] | [5] | [7] | [8] | [9] | [20] | [11]

O=c1c(-c2ccc(O)cc2)coc2cc(O)ccc12
inactive: [15] | [1] | [2] | [3] | [4] | [5] | [6] | [7] | [8] | [9] | [11] | [13] | [14] | [19]
active: [12] 8.44 µM

C[N+](C)(C)CCCCCC[N+](C)(C)C
inactive: [15] | [1] | [16] | [2] | [3] | [4] | [5] | [6] | [7] | [8] | [9] | [10] | [20] | [17] | [18] | [11] | [12] | [13] | [14] | [19]

CCN1CCC[C@H]1CNC(=O)c1cc(S(N)(=O)=O)ccc1OC
inactive: [15] | [1] | [2] | [3] | [4] | [5] | [6] | [7] | [8] | [9] | [10] | [17] | [18] | [11] | [12] | [13] | [14] | [19]

CCN(CC)C(=O)c1ccc(O)c(OC)c1
inactive: [15] | [1] | [2] | [3] | [4] | [5] | [6] | [7] | [8] | [9] | [10] | [20] | [17] | [18] | [11] | [12] | [14] | [19]
